# Source: PubChem BioAssay
# This is a sample that favours compounds with a hit; in the whole collection about 12% have one here.
# Cycloheximide cs = Cycloheximide Counterscreen for Small Molecule Inhibitors of Shiga Toxin. cell reporter, cycloheximide protein synthesis inhibition counterscreen. max response, %. 300,000 compounds, 12% hits; in the data active means max response mostly above about 13%, no sharp cut-off; inactive means mostly below about 14%; further: read at 38.3 µM for the half of the compounds with a filed dose; 0% is about no effect
# Shiga inhibitor = A qHTS for Small Molecule Inhibitors of Shiga Toxin; Vero cells, Shiga toxin protein synthesis inhibition reporter; 290,000 compounds, 9.2% hits; AID 2315, 2010; inhibition, % at 38.7 µM; in the data active means inhibition mostly above about 28%, no sharp cut-off; inactive means mostly below about 43%; further: 0% is about no effect
# MARV entry inh = qHTS for inhibitors of binding or entry into cells for Marburg Virus; Marburg virus pseudotyped entry inhibition, cell reporter; Potency, µM (top dose mostly 37.8 µM), for the others: at the top dose activity change, negative = inhibition, hits mostly inhibitors; 300,000 compounds, 1.8% hits; calls by dose curve; tested in HEK293 cells; further: potency means the concentration at half of the fitted maximal effect; on the % scale 0 is the no-effect control and ±100 the full control effect
# LASV entry inh = qHTS for Inhibitors of binding or entry into cells for Lassa Virus | Potency, µM (series often up to 37.9 µM), without a hit: top-dose activity change, negative = inhibition, usual class: inhibitors | 300,000 compounds, 1.2% hits | AID 540256, 2011 | Lassa virus pseudotype entry inhibition, cell reporter; calls by dose curve; tested in HEK293 cells; further: potency means the concentration at half of the fitted maximal effect; on the % scale 0 is the no-effect control and ±100 the full control effect; nearly all actives have a fitted effect of over 50% in size
# * hit, by the source's call; u = inconclusive; x = no result shown; + = active, no number; ! = not active in a repeat; [ ] = another dose, or the depositor's remark.
SMILES,Cycloheximide cs,Shiga inhibitor,MARV entry inh,LASV entry inh
C=C(Br)Cn1cnc2ccccc21,21,1,u,10%
Cc1csc(N/N=C/c2c(F)cccc2Cl)n1,38*,86*,15%,8%
CCN1CCN(c2ncnc3c2cnn3-c2ccc(Cl)cc2)CC1,45*,74*,x,x
O=[N+]([O-])c1ccccc1S(=O)(=O)Nc1ccc2c(c1)OCCO2,7,-4,x,x
CC(=O)NC(NC(=S)Nc1cccc(Br)c1)C(Cl)(Cl)Cl (centres undefined),0,-2,-18%[46.1 µM],9%
Cc1c(Cl)cccc1NC(=O)Cn1c(=O)nc(-c2ccccc2)c2ccccc21,x,x,x,-5%[46.1 µM]
COc1ccc(C2=NNC(c3cccnc3)=Nc3ccccc32)cc1,-4,-9,4%[46.1 µM],u
COc1ccc(CCc2nc(C)ccc2O)cc1,37*,+!,8%,5%
C=CCn1c(SCC(=O)NC(N)=O)nnc1-c1cc2c(s1)CCC(CC)C2 (centres undefined),9,34,20%,-28%
CNC(=O)c1sc2nc(-c3ccc(OC)cc3)cn2c1C,86*,146*,x,x
Cc1cnc(NC(=O)C2CCC(C(C)(C)C)CC2)s1 (centres undefined),20*,33,5%[46.1 µM],-26%
Cc1ccc(C(=O)Oc2oc(-c3ccccc3)nc2C=Nc2ccc(N(C)C)cc2)cc1,78*,130*,u,-15%
Cc1ccc(C)c(NS(=O)(=O)c2cc(C(=O)Nc3ccccc3-c3ccccc3)ccc2C)c1,9,-14,u,u
NCCCCCc1nnc(SCC(N)=O)o1,-8,-5,5%,u
C=CCN1C(=O)/C(=C/c2ccc(OC(C)=O)c(OCC)c2[N+](=O)[O-])SC1=S,27*,103*,u,u
NC(=S)N/N=C/c1ccccc1OC(=O)c1cc2ccccc2oc1=O,20,31,x,x
CCN(CC)c1ccc(/C=C/C(=O)c2ccc(Br)cc2)cc1,14*,-3,23%,2%
COc1ccc2nc(NC(=O)CN3C(=O)NC4(CCCCC4)C3=O)sc2c1,17*,34,-7%,11%
O=C(NNc1nc2ccccc2s1)c1ccc(F)cc1,44*,89*,u,-14%
Cc1ccc(-c2cc(C(F)F)nc(NCC3CCCO3)n2)cc1 (centres undefined),16*,48*,0%[46.1 µM],-9%
CC1Cc2cc(/C(O)=C3/C(=O)C(=O)N(CCN4CCOCC4)C3c3ccc([N+](=O)[O-])cc3)ccc2O1 (centres undefined),15*,27,27%[46.1 µM],17%[46.1 µM]
CC1CCN(C(=O)COC(=O)c2cc(Cl)c3c(c2)OCO3)CC1,x,x,-1%,5%
CC(NC(=O)c1ccnc(C(C)(C)C)c1)c1ccccc1 (centres undefined),-6,2,22%,-17%
Cc1cccc(-c2ccc(C=Nc3c(C)n(C)n(-c4ccccc4)c3=O)o2)c1,28*,35,u,u
COC(=O)c1ccc(Nc2ncnc3c2nc2n3CCCC2)cc1,x,x,x,26%[46.1 µM]
SMILES,Cycloheximide cs,Shiga inhibitor,MARV entry inh,LASV entry inh
Cc1ccc(S(=O)(=O)N(C)c2ccc(OCC(=O)Nc3nc(-c4ccccc4)cs3)cc2)cc1,7,13,u,u
COc1cccc(/C(C)=N/NC(=O)c2cc(-c3cccnc3)nc3ccccc23)c1,1,-10,6%,-13%
Cc1ccc(SCc2cn3ccccc3n2)cc1,32*,66*,u,u
CCN(c1ccccc1)S(=O)(=O)c1ccc2c(c1)N(C(C)=O)CCS2,5,-6,x,x
CCOC(=O)N1CCN(C(=O)/C(=C/c2cccc3ccccc23)NC(=O)c2ccc(OC)cc2)CC1,17*,11,-15%,u
CCOC(=O)CCN1C(=O)[C@H]2[C@H]3[C@H](O)[C@H](O)C/C(=N/NC(=O)OCc4ccccc4)[C@@H]3CC[C@@H]2C1=O,x,x,29%[14.2 µM],x
Cc1cc(C)nc(Nc2nc(-c3ccccc3)cs2)n1,53*,73*,x,x
O=C(c1ccc(-c2cc(Cl)ccc2Cl)o1)N1CCOCC1,16*,38,-2%[46.1 µM],6%
O=[N+]([O-])c1cc(C(F)(F)F)ccc1NCCOc1ccccc1,48*,31*,u,u
O=C(c1ccc(Cl)cc1)c1c[nH]c(C(=O)NNc2ccccc2)c1,-7,-20,u,14µM*
O=[N+]([O-])c1cc(/C=N\O)ccc1Oc1ccc(F)cc1,27*,27,-6%,18%
Cc1onc(-c2ccccc2)c1C(=O)OCC(=O)N(C)c1ccccc1,x,x,17%,u
Cn1c(=O)n(C)c2cc(/C=N/NC(=O)c3ccc(Cl)cc3Cl)ccc21,7,3,-9%,-14%
CCCc1ccc(-c2cc(C(=O)N/N=C/c3ccc([N+](=O)[O-])o3)c3ccccc3n2)cc1,23*,59,7.1µM*,5.6µM*
Cc1ccc(OCC(=O)Nc2ccc(NC(=O)c3ccco3)cc2)c(C)c1,22,17,u,-12%
CCOc1ccccc1NC(=O)c1nc(S(=O)(=O)Cc2cccc(C)c2)ncc1Cl,0,-13,-6%[46.1 µM],2%[46.1 µM]
CC(C)c1cc(=O)n2c(nc3ccccc32)[nH]1,13*,27,x,x
Cc1c(C(=O)OCC(C)(C)CN(C)C)oc2ccccc12,44*,87*,u,-2%
Oc1ccc(/C=N/Nc2nc(-c3cccnc3)nc3ccccc23)c(O)c1,53*,41*,x,x
N/C(=N\OC(=O)c1cc(Br)ccc1Cl)c1cccnc1,9,23,10%[46.1 µM],2%[46.1 µM]
CCOC(=O)C1CCCN(c2ncnc3c2cnn3-c2cccc(C)c2)C1 (centres undefined),41*,118*,27%,-1%
COc1cc(OC)cc(-c2nc3n(n2)C(c2ccccc2)C(C(N)=O)=C(C)N3)c1 (centres undefined),x,x,-16%[46.1 µM],1%[46.1 µM]
COc1ccc(C(=O)NCc2ccc(-c3nc4ccccc4s3)cc2)cc1OC,35,123,-2%,-17%
Cc1c(C(=O)OCC(=O)c2c(N)n(CC(C)C)c(=O)n(C)c2=O)oc2ccccc12,-3,7,10µM*,-23%
C/C(=N\Nc1nc(C)cc(-c2ccccc2)n1)c1ccc(C)o1,8,7,-17%[46.1 µM],u
SMILES,Cycloheximide cs,Shiga inhibitor,MARV entry inh,LASV entry inh
CC[C@@H]1C(c2ccc(F)cc2)=NN(c2ccc(Br)cc2)[C@H]1C(=O)N1CCOC1=O,16,24,x,x
O=C(CCSc1ccccc1)Nc1nc2c(s1)CCCC2,31*,162*,u,-13%
Nc1nc(SCc2ccccc2)[nH]c(=O)c1-c1ccccc1,67*,121*,u,-13%
O=C(c1ccccc1)c1ccc(OC(=O)N2CCOCC2)cc1,36*,43,12%,5%
C[C@H](NC(=O)CSc1nc2c(cc1C#N)CN(C)CC2)c1ccccc1,x,x,18%,x
CC1=CC[C@@H](COc2ccccc2)O[C@@]2(C1)C(=O)N(CC1CC1)c1ccccc12,x,x,20%[14.2 µM],x
Fc1cccc(-c2cc3nc4c(c(NCc5ccco5)n3n2)CCCC4)c1,39*,87*,u,13%
COC(=O)CSc1nc2cc(C)cc(C)c2cc1C#N,-2,-10,7%,u
O=C(Cc1ccc([N+](=O)[O-])cc1)Nc1cc(C(F)(F)F)cc(C(F)(F)F)c1,1,-14,u,u
C/C(CC(=O)Nc1ccc(Cl)cc1)=N\NC(=O)C(=O)N1CCCCC1,16*,52*,u,4%
CC1=NN(C(N)=S)C(=O)C1N=Nc1ccc([N+](=O)[O-])cc1 (centres undefined),53*,39*,19%[46.1 µM],30%
Cc1cc(C)c(C#N)c(SCc2nnc(-c3ccccc3)o2)n1,40*,92*,1.2µM*,1.2µM*
O=C1/C(=C/c2ccccn2)COc2ccccc21,27*,78*,u,u
